Laboratory results reported in PubChem BioAssay.
The source made the active and inactive calls.

How the values were obtained:
[1] = system: Human papillomavirus type 1a protein E7 (residues 44-93); experiment: HPV1a E7 fragment binders on microarrays, primary screen, biochemical, small-molecule microarray, residues 44-93, 635 nm fluorescence (AID 1108); conditions: small-molecule microarray binding, fluorescence 635 nm; higher = more signal;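 further: E7 fragment applied at 1 µg/mL in TBST for 1 h at 4 C; score combines spot fluorescence with its signal to noise ratio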
[2] = modulators of HCV replicon luciferase signal, primary screen, HCV replication inhibitor project, Huh7 cells, luciferase reporter (AID 1109); conditions: 48 h, higher = more signal;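 further: huh7 hepatoma cells harbouring a luciferase neomycin HCV replicon reporter; luciferase luminescence as measure of HCV replicon replication; test concentration not given here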
[3] = target: Left-right determination factor 2 (Homo sapiens) (UniProt O00292); experiment: LEFTY2 binders on small-molecule microarrays, primary screen, biochemical, small-molecule microarray, 635 nm fluorescence scan (AID 1110); conditions: LEFTY2 binding, higher = more signal
Left-right determination factor 2 (Homo sapiens), sequence (O00292 whole entry, looked up): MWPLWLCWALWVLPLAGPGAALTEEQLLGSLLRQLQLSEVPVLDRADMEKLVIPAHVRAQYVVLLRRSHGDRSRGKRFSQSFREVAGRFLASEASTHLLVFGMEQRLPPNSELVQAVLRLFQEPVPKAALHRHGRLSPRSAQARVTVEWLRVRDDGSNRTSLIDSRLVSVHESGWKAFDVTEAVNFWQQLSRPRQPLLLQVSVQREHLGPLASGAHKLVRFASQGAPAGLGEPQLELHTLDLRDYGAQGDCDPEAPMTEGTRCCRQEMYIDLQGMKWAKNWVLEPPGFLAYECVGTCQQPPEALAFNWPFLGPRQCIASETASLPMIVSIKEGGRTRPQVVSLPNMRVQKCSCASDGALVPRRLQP

[4] = target: Calmodulin-1 (Homo sapiens) (UniProt P0DP23); experiment: CALM1 binders on microarrays, EGTA buffer, profiling panel, biochemical, small-molecule microarray, Cy5-labelled CALM1 (AID 1111); conditions: Cy5-CALM1 binding fluorescence, higher = more signal;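 further: labelled calmodulin applied in Tris saline Tween buffer holding calcium plus EGTA and DTT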
[5] = target: Calmodulin-1 (Homo sapiens) (UniProt P0DP23); experiment: calcium-bound CALM1 binders on microarrays, profiling panel, artefact control for SMM control-protein annotation, biochemical, small-molecule microarray, Cy5-labelled CALM1, plus calcium (AID 1112); conditions: Cy5-CALM1 binding fluorescence, higher = more signal;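 further: score merges spot fluorescence with signal to noise from triplicate slides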
[6] = small-molecule microarray binders of probe aWnt5a, primary screen, biochemical, biotinylated probe, 635/667 nm fluorescence (AID 1113); conditions: higher = more signal;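 further: score merges 667 nm fluorescence intensity with signal-to-noise per printed feature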
[7] = small-molecule microarray binders of probe aShh, primary screen, biochemical, biotinylated probe, 635/667 nm fluorescence (AID 1114); conditions: higher = more signal;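 further: probe is biotin-labelled aShh protein from a stem cell growth factor screen; measures binding of labelled protein to compounds printed on the slide; score merges feature fluorescence at 667 nm with signal-to-noise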
[8] = small-molecule microarray binders of probe aNog, primary screen, biochemical, biotinylated probe, 635/667 nm fluorescence (AID 1115); conditions: higher = more signal;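 further: probe is biotinylated aNog protein used at 0.15 µg/mL for 1 h at 4 C; z-score combines 667 nm fluorescence of each spot with its signal to noise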
[9] = target: Torsin-1A-interacting protein 1 (Homo sapiens) (UniProt Q5JTV8); experiment: LAP1 binders from COS7 cell lysate, primary screen, small-molecule microarray, 635/667 nm fluorescence (AID 1116); conditions: COS7-hLAP1 lysate binding, 635 nm fluorescence, higher = more signal
Torsin-1A-interacting protein 1 (Homo sapiens), sequence (Q5JTV8 whole entry, looked up): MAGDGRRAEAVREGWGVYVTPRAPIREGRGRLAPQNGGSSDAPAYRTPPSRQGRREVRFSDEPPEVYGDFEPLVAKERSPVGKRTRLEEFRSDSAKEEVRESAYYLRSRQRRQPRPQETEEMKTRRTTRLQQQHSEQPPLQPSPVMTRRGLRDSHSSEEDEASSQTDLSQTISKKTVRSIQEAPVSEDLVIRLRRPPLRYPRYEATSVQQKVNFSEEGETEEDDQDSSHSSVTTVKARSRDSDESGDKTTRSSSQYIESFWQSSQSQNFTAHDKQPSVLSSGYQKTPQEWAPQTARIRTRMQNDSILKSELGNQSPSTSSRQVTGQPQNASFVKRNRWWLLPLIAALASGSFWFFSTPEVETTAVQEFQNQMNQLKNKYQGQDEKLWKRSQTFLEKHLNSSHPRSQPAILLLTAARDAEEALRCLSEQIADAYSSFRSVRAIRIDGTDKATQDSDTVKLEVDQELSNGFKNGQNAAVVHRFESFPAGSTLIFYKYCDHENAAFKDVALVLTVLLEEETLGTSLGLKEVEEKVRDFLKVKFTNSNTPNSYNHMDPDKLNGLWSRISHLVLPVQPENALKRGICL

[10] = target: Alpha-bungarotoxin (Bungarus multicinctus) (UniProt P60615); experiment: alpha-bungarotoxin binders on microarray, profiling panel, artefact control for SMM control protein annotation, biochemical, small-molecule microarray, Alexa647 label, 635/667 nm fluorescence (AID 1117); conditions: alpha-BTX-A647 binding fluorescence, higher = more signal
Alpha-bungarotoxin (Bungarus multicinctus), sequence (P60615 whole entry, looked up): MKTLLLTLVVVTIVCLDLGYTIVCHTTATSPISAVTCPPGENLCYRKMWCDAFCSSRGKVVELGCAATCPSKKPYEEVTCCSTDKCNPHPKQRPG

[11] = target: Albumin (Bos taurus) (UniProt P02769); experiment: bovine serum albumin binders on microarray, profiling panel, artefact control for SMM control protein annotation, biochemical, small-molecule microarray, Alexa647 label, 635/667 nm fluorescence (AID 1118); conditions: BSA-A647 binding, fluorescence 635 nm, higher = more signal;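 further: score merges 667 nm emission intensity and signal-to-noise per printed compound spot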
Albumin (Bos taurus), sequence (P02769 whole entry, looked up): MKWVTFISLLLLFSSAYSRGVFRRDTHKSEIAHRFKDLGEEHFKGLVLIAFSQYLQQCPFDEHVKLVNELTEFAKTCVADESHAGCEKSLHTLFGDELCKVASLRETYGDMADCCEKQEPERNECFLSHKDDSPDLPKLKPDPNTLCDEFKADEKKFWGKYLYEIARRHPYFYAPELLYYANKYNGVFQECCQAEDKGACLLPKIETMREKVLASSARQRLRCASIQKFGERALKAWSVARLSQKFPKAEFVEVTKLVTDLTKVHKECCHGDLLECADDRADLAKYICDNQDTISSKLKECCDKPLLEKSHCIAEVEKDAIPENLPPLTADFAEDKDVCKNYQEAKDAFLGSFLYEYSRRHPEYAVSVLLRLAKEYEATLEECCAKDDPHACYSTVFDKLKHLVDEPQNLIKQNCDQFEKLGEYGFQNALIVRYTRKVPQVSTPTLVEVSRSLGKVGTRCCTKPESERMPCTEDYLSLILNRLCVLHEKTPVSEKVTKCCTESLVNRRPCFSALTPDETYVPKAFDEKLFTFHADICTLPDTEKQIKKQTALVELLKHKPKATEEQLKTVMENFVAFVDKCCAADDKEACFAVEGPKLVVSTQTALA

[12] = small-molecule microarray binders of probe aXIP, primary screen, biochemical, NeuroSMM set, 635/667 nm fluorescence (AID 1119); conditions: higher = more signal, called active from +8 up or from −8 down;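 further: probe is the protein aXip251-270 applied at 1 µg/mL to compound-printed slides; binding of probe to printed compounds measured as 667 nm fluorescence plus signal to noise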
[13] = small-molecule binders of probe aNOTCH3, primary screen, biochemical, small-molecule microarray, 635/667 nm fluorescence (AID 1120); conditions: higher = more signal;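 further: probe is a biotin-tagged antibody raised against NOTCH3 rather than NOTCH3 protein; score merges spot fluorescence near 667 nm with spot signal to noise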
[14] = small-molecule binders of probe aNOTCH2, primary screen, biochemical, small-molecule microarray, 635/667 nm fluorescence (AID 1121); conditions: higher = more signal;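 further: score merges feature fluorescence read at 667 nm with its signal to noise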
[15] = target: Carbonic anhydrase 2 (Homo sapiens) (UniProt P00918); experiment: CAII small-molecule binders, profiling panel, biochemical, small-molecule microarray, Alexa647-labelled CAII (AID 1122); conditions: CAII-A647 binding fluorescence, higher = more signal
[16] = COS7 lysate on small-molecule microarray, probe aHis, 635 nm (AID 1123); conditions: COS7 cell lysate, fluorescence, higher = more signal;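 further: z-score combines 667nm fluorescence intensity with signal-to-noise per printed compound spot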
[17] = compound binding in COS7 lysate, probe aLAP1, primary screen, cell lysate, small-molecule microarray (AID 1124); conditions: probe aLAP1, fluorescence, higher = more signal;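 further: lysate comes from COS7 cells expressing LAP1 and is applied at 0.3 µg/mL; score merges spot fluorescence near 667 nm with signal-to-noise over triplicate slides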
[18] = system: Sam68 (KHDRBS1); experiment: Sam68 small-molecule binders, primary screen, biochemical, small-molecule microarray, 635 nm fluorescence (AID 1125); conditions: small-molecule microarray binding, higher = more signal;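 further: score merges 667 nm channel intensity with signal to noise over triplicate slides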
[19] = system: Chordin-like protein 2 (CHRDL2); experiment: CHRDL2 small-molecule binders, primary screen, biochemical, small-molecule microarray, 635 nm fluorescence (AID 1126); conditions: small-molecule microarray binding, fluorescence 635 nm; higher = more signal;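 further: printed compound slides probed with Chrdl2 protein at 4 µg/mL for 1 h at 4 C; score merges 667 nm emission intensity with signal to noise over three replicate slides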
[20] = target: Concanavalin-A (Canavalia ensiformis) (UniProt P02866); experiment: ConA small-molecule binders, primary screen, artefact control for SMM control protein annotation, biochemical, small-molecule microarray, Alexa647 label, 635 nm (AID 1127); conditions: ConA-A647 binding fluorescence, higher = more signal;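 further: z combines 667 nm emission intensity with signal-to-noise across three replicate slides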
Concanavalin-A (Canavalia ensiformis), sequence (P02866 whole entry, looked up): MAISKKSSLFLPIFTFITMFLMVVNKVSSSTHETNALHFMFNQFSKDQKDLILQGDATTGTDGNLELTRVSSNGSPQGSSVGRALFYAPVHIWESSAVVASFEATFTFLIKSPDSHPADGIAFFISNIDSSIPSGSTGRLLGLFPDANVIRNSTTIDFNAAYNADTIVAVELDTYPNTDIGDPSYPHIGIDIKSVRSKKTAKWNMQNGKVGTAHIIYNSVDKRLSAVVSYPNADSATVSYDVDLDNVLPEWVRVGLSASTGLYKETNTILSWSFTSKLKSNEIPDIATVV

| Structure (SMILES) | composite z-score [1] | z-score [2] | composite z-score [3] | composite z-score [4] | composite z-score [5] | composite z-score [6] | composite z-score [7] | composite z-score [8] | composite z-score [9] | composite z-score [10] | composite z-score [11] | composite Z-score [12] | composite z-score [13] | composite z-score [14] | composite z-score [15] | composite z-score [16] | composite z-score [17] | composite z-score [18] | composite z-score [19] | composite z-score [20] |
| --- | --- | --- | --- | --- | --- | --- | --- | --- | --- | --- | --- | --- | --- | --- | --- | --- | --- | --- | --- | --- |
| CCOC(=O)[C@H](Cc1ccccc1)NC(=O)CCC1CC(OC(=O)NCCc2ccc(F)cc2)CC2(CCCC(COC(=O)NCc3ccccc3)O2)O1 (stereo not given in full) | 1.29 | -0.929 | 0.829 | 0.774 | -0.129 | -0.157 | 1.15 | -0.118 | 0.601 | 0.154 | 0.0213 | 0.42 (inactive) | -0.0711 | -0.124 | 0.108 | 0.244 | -0.106 | 1.2 | 0.468 | 0.477 |
| COC(=O)CC=C[C@@H](C)[C@@H](C=NO[C@@H]1O[C@H](COC(C)=O)[C@@H](OC(C)=O)[C@H](OC(C)=O)[C@H]1OC(C)=O)NS(=O)(=O)c1ccc(C)cc1 | -0.296 | -0.594 | 0.599 | -0.881 | -1.69 | -0.124 | -0.221 | -0.158 | -0.441 | -1 | -0.228 | 0.504 (inactive) | -0.0111 | -0.0984 | -0.701 | -0.323 | -0.045 | 0.682 | -0.051 | -0.909 |
| C[C@H]1CC[C@H]2C(=O)O[C@H](COc3ccc(C(C)(C)C)cc3)CN2[C@@H]1c1ccc(Br)cc1 | 0.179 | -0.145 | -0.281 | 1 | 0.101 | -0.139 | -0.0548 | 0.0051 | 0.303 | 1.15 | 0.513 | 1.48 (inactive) | -0.0435 | -0.123 | -0.232 | 0.263 | 0.253 | 0.421 | -0.0816 | 1.09 |
| CO[C@H]1COC(=O)[C@H](C)NC(=O)[C@@H](C)COC(=O)[C@H]2CCCN2C(=O)CC=C[C@H]1C | 0.13 | -0.328 | 0.663 | -0.538 | -1.38 | -0.144 | -0.24 | -0.28 | 0.109 | -0.0339 | -0.74 | -0.533 (inactive) | -0.178 | -0.148 | -0.273 | -0.414 | -0.0354 | 0.476 | 1.17 | -0.229 |
| C[C@H]1COC(=O)[C@@H]2CCCN2C(=O)[C@@H](C)COC(=O)[C@H](Cc2ccccc2)NC1=O | 0.851 | -1.34 | 0.474 | -0.099 | -0.447 | -0.124 | -0.206 | -0.3 | 0.308 | 0.158 | -0.0588 | -0.21 (inactive) | -0.0647 | -0.126 | 0.294 | 0.403 | 0.137 | 0.957 | 0.211 | 0.476 |
| CCc1cc2c(nc1CC)CCN(CCC(C)=NOC[C@H]1O[C@H](c3ccccc3)C=C[C@@H]1Oc1ccc(OC)cc1)C2 | 0.371 | -3.16 | -0.0061 | -0.112 | 0.366 | -0.0944 | 0.0639 | -0.0065 | 0.76 | 0.292 | 0.184 | -0.0263 (inactive) | -0.0311 | -0.155 | 0.787 | 0.552 | 0.056 | 0.292 | -0.0913 | 0.208 |
| COc1ccc(O[C@H]2C=C[C@@H](c3ccccc3)O[C@@H]2COC(=O)CCC(C)=NOC(C)CN2CCCc3nc(C)c(C)cc32)cc1 (stereo not given in full) | 1.31 | -1.81 | 0.646 | 0.0727 | -0.384 | -0.124 | 0.0278 | 0.109 | 0.4 | 0.463 | 0.247 | 1.32 (inactive) | 0.0013 | -0.106 | 0.21 | 0.676 | 0.304 | 1.31 | 0.43 | 1.01 |
| COC(=O)[C@H](C)NC(=O)CCC1CC(OC(=O)NCCc2ccc(F)cc2)CC2(CCCC(COC(=O)NCCC(C)C)O2)O1 (stereo not given in full) | 0.466 | 0.839 | 0.482 | 0.0458 | -0.233 | -0.119 | 0.0483 | -0.254 | 0.189 | 1.07 | 0.828 | 0.443 (inactive) | -0.0262 | 0.128 | 0.325 | 0.834 | -0.234 | 0.36 | 0.0905 | 0.0934 |
| CCOC(=O)[C@H](CC(C)C)NC(=O)CCC1CC(OC(=O)NCc2ccc3c(c2)OCO3)CC2(CCCC(COC(=O)NCC3CCCCC3)O2)O1 (stereo not given in full) | 1.39 | -1.49 | 0.894 | -0.0184 | -0.381 | -0.0087 | 0.131 | -0.367 | 0.711 | 0.415 | 0.235 | 0.189 (inactive) | 0.31 | -0.207 | 0.368 | 0.636 | 0.244 | 1.32 | 0.567 | 0.512 |
| CCCNC(=O)OC[C@H]1O[C@H](c2ccccc2)C=C[C@@H]1Oc1ccc(OC)cc1 | -0.823 | -0.974 | 0.424 | -0.598 | -0.202 | -0.132 | -0.153 | -0.343 | 0.124 | -0.0001 | 0.16 | 0.0414 (inactive) | -0.15 | -0.14 | 0.066 | 0.232 | 0.0186 | -0.573 | 0.062 | -0.316 |
| CCOC(=O)NN=C1C[C@@H](O)[C@@H](O)[C@@H]2[C@@H]3C(=O)N([C@@H](C)c4ccccc4)C(=O)[C@@H]3CC[C@@H]12 | 0.207 | 0.0672 | 0.937 | -0.762 | -2.03 | -0.191 | -0.476 | -0.12 | 1.41 | -0.778 | -0.899 | -0.491 (inactive) | 0.119 | -0.0968 | -0.0526 | -0.374 | 0.129 | 1.23 | 1.02 | -1.09 |
